The text below walks through data of PubChem BioAssay (Tox21).

Inconclusive results are not listed. Activity calls are given as the source filed them. Calls come from the whole dose curve; as a rule, active = well fitted cell-killing curve with a large enough effect in the repeat runs; inconclusive = weak or mixed curves, or effect the other way; inactive = flat fitted curve, though single readings scatter.
% is set by controls: 0 for no effect and ±100 for the full control effect; potency is the fitted concentration of half-maximal effect.

The experiment can be described thus: qHTS RealTime-Glo MT Cell Viability Assay in HEK293 cells - 16 hour (AID 1224872). For activity change, negative = cytotoxicity: top concentration of the series differs between compounds. Note: nearly all actives have a fitted effect of over 50% in size. As to conditions: RealTime-Glo luminescence; series mostly up to 76.8 µM; activity change, negative = cytotoxicity: at the top concentration. The text has this:
National Center for Advancing Translational Sciences [NCATS]
NIH Chemical Genomics Center [NCGC]
U.S. Environmental Protection Agency [EPA]
National Institutes of Environmental Health Sciences [NIEHS]
National Toxicology Program [NTP]
U.S. Food and Drug Administration [FDA]
Measure of cell viability is critical in the cell-base assay. Analysis of cell viability is necessary for the characterization of cell responses to cytotoxic drugs and environmental stress. A RealTime-Glo MT Cell Viability Assay to monitor cell viability in real time of continues cell culture during 40 hours of compound treatment was used to screen Tox21 10K library compounds in Hek293 cells. The RealTime-Glo MT Cell Viability Assay is a nonlytic, homogeneous, bioluminescent method to measure cell viability in real time using a simple, plate-based method. The assay involves adding NanoLuc luciferase and a cell-permeant prosubstrate to cells in culture. Viable cells reduce the proprietary prosubstrate to generate a substrate for NanoLuc luciferase. This substrate diffuses from cells into the surrounding culture medium, where it is rapidly used by the NanoLuc Enzyme to produce a luminescent signal. The signal correlates with the number of viable cells, making the assay well suited for cytotoxicity studies.
Tox21 Assay Protocol Summary:
The mixture of Hek293 cell suspension and reagents were dispensed at 600cells/6 ul/well in 1536-well tissue culture treated black solid bottom plates using a Multidrop dispenser. After the assay plates were incubated at a 37 C/5% CO2 incubator for 5 hours, 23 nL of compounds dissolved in DMSO, positive and negative controls was transferred to the assay plate by a pintool work station. The plates were incubated at 37 C for 40 hours. The luminescence intensity were measured at 0h, 8h, 16h, 24h, 32h and 40h time points using ViewLux plate reader during compound treatment.
In general terms: qHTS replaces the single test concentration by a dilution series.
Consider `CCCCCCCCCCCC(=O)NCCCN(C)C`, for which the Potency was 49 µM (active). With `CC[C@H](c1ccc(O)cc1)[C@@H](CC)c1ccc(O)cc1`, the “activity change, negative = cytotoxicity” value is -29.9% [at 35.3 µM] (inactive). On to `COc1cc(-c2ccc(N=C=O)c(OC)c2)ccc1N=C=O`, for which the “activity change, negative = cytotoxicity” value is -4.45% [at 35.3 µM] (inactive). Turning to `CCCCCCCCNC(C)C(O)c1ccc(SC(C)C)cc1` (stereo not given), the Potency is 10.7 µM (active). Still for that read-out and setting: then `CCCCCCCCCOC(=O)c1ccc(O)cc1`, with 43 µM (active). For `Cc1cccc(S(=O)(=O)O)c1C`, the “activity change, negative = cytotoxicity” value is -0.289% (inactive).

Consider `CSc1ccc(C(=O)c2[nH]c(=O)[nH]c2C)cc1`, for which the “activity change, negative = cytotoxicity” value is -0.298% [at 35.3 µM] (inactive). Consider `c1ccc(CSCc2ccccc2)cc1`, for which the “activity change, negative = cytotoxicity” value is -11.6% (inactive). Consider `CCCCCCCC[P+](CCCCCCCC)(CCCCCCCC)CCCCCCCC`, for which the Potency is 4.87 µM (active). On to `CCN(CC)CCNC(=O)c1c(C)[nH]c(/C=C2\C(=O)Nc3ccc(F)cc32)c1C`, for which the Potency was 10.7 µM (active). `CCCCCCCCCCCCc1ccc(O)cc1`: the Potency was 38.9 µM (active).

Turning to `O=[N+]([O-])c1cc([N+](=O)[O-])c2ccc(S(=O)(=O)O)cc2c1O`, the “activity change, negative = cytotoxicity” value is -19.4% (inactive). For the molecule `CC1=C(/C=C/C(C)=C/C=C/C(C)=C/C=O)C(C)(C)CCC1`, the Potency is 19.4 µM (active).

With `CCCCN1C(=O)[C@@H]([C@H](O)C2CCCCC2)NC(=O)C12CCN(Cc1ccc(Oc3ccc(C(=O)O)cc3)cc1)CC2`, the “activity change, negative = cytotoxicity” value is -12.4% (inactive). `COc1ccc(CN2CCN(C(c3ccc(F)cc3)c3ccc(F)cc3)CC2)c(OC)c1OC`: the Potency was 9.52 µM (active). As to `O=C(OC[C@H]1O[C@@H](OC(=O)c2cc(O)c(O)c(OC(=O)c3cc(O)c(O)c(O)c3)c2)[C@H](OC(=O)c2cc(O)c(O)c(OC(=O)c3cc(O)c(O)c(O)c3)c2)[C@@H](OC(=O)c2cc(O)c(O)c(OC(=O)c3cc(O)c(O)c(O)c3)c2)[C@@H]1OC(=O)c1cc(O)c(O)c(OC(=O)c2cc(O)c(O)c(O)c2)c1)c1cc(O)c(O)c(OC(=O)c2cc(O)c(O)c(O)c2)c1`, the activity change, negative = cytotoxicity is -9.99% [at 15.8 µM] (inactive). On to `Nc1ccccc1O`, for which the “activity change, negative = cytotoxicity” value was -4.07% (inactive). On the same count and under the same terms, then `CCCCC(CC)COP(=O)(O)OCC(CC)CCCC` (stereo not given), with -27.1% (inactive). For `Nc1ccc2c3c(cccc13)-c1ccccc1-2`, the Potency was 24.8 µM (active).

With `Oc1ccc2cc(SSc3ccc4cc(O)ccc4c3)ccc2c1`, the Potency was 49 µM (active).

Turning to `Fc1ccc([C@@H]2CCNC[C@H]2COc2ccc3c(c2)OCO3)cc1`, the “activity change, negative = cytotoxicity” value is -23.7% [at 35.3 µM] (inactive). On to `CCCC(C)c1ccccc1O` (stereo not given), for which the “activity change, negative = cytotoxicity” value was -14.6% (inactive). On the same count and under the same terms, then `CCCCCCCC(=O)[O-].CCCCCCCC(=O)[O-].[Zn+2]`, with 9.42% [at 35.3 µM] (inactive). On to `CCCCCCCCCCCCCCCCCC[N+](C)(C)C`, for which the Potency was 24.6 µM (active). On to `O=C1c2ccccc2Cc2ccccc21`, for which the “activity change, negative = cytotoxicity” value is -17.8% (inactive). With `Cc1ccc(O)c(C(C)(C)C)c1`, the Potency result was “inactive”. Regarding `Cc1onc(-c2ccccc2Cl)c1C(=O)N[C@@H]1C(=O)N2[C@@H]1SC(C)(C)[C@@H]2C(=O)O`, the “activity change, negative = cytotoxicity” value was 6.13% [at 35.3 µM] (inactive). As to `CCCC(c1cc(C(C)(C)C)c(O)cc1C)c1cc(C(C)(C)C)c(O)cc1C`, the Potency was 24.8 µM (active). Consider `O=C(O)c1c(Cl)cccc1Cl`, for which the “activity change, negative = cytotoxicity” value is 0.169% (inactive). On to `Nc1c2ccccc2nc2ccccc12`, for which the Potency was 19.2 µM (active). Take `Cc1oc(-c2ccccc2)nc1CCC(=O)c1ccc(CC2SC(=O)NC2=O)cc1` (stereo not given): the “activity change, negative = cytotoxicity” value is -18.3% [at 35.3 µM] (inactive).

Consider `Oc1cccc2cc3cccc(O)c3c(O)c12`, for which the “activity change, negative = cytotoxicity” value is -0.458% (inactive).

`CO[Si](CCCNc1ccccc1)(OC)OC`: the “activity change, negative = cytotoxicity” value was 12.7% (inactive). On to `CN(C)c1ccc(C2(c3ccc(N(C)C)cc3)OC(=O)c3cc(N(C)C)ccc32)cc1`, for which the “activity change, negative = cytotoxicity” value was -2.07% (inactive). In the case of `O=C(OCC(COC(=O)c1ccccc1)(COC(=O)c1ccccc1)COC(=O)c1ccccc1)c1ccccc1`, the Potency is 43.6 µM (active). Turning to `O=S1(=O)CC(Cl)(Cl)C(Cl)(Cl)C1`, the Potency is 4.9 µM (active). Same read-out and setting: for `CCc1cc(SCc2sc(-c3ccc(C(F)(F)F)cc3)nc2CN2CCN(c3ccc(OC)cc3)CC2)ccc1OCC(=O)O` the value was 19.5 µM (active). Turning to `NC(=NCCCCCCN=C(N)/N=C(\N)Nc1ccc(Cl)cc1)/N=C(\N)Nc1ccc(Cl)cc1`, the Potency is 19.8 µM (active) [middle of 4 runs]. With `CC(=O)SC[C@@H](Cc1ccccc1)C(=O)NCC(=O)OCc1ccccc1`, the “activity change, negative = cytotoxicity” value is 2.9% [at 35.3 µM] (inactive). Turning to `Oc1ccc(N=Nc2ccccc2)cc1`, the Potency was 15.7 µM (active).
